Records with an inconclusive call do not appear. Entries that show only a call come without a potency. The source made the active and inactive calls. The call rests on the fitted dose curve; in most records, active means well fitted inhibition curve with a large enough effect; inconclusive means small, poorly fitted or top-dose-only effect; inactive means flat fitted curve, though single readings scatter.
Potency means the concentration at half of the fitted maximal effect.

In the first experiment the test system is CP185. Description: qHTS profiling for inhibitors of Plasmodium falciparum proliferation (AID 504749). Further: nearly all actives have a fitted effect of over 60% in size. To be noted: P. falciparum in erythrocytes, SYBR Green DNA, 72 h; series mostly up to 28.7 µM. The gist of the method: (§1)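 Infected RBCs, 0.3% parasitemia/2.5% Hct final; cpd 72 h, 37 C, 5% CO2; lysis buffer with saponin/triton/SYBR Green I, o/n RT dark; FI 485/535; norm. to artemisinin (0.29 uM) and DMSO.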
A general note: qHTS replaces the single test concentration by a dilution series.
As for `CCN(CC)CCOc1ccc2c(c1)C(=O)c1cc(OCCN(CC)CC)ccc1-2`, the Potency is 12.6 µM (active).

In the case of `CCCN(CCc1cccs1)[C@H]1CCc2c(O)cccc2C1`, the Potency is 11.2 µM (active).

Turning to `CN1CCN(C2=Nc3ccccc3Sc3ccc(Cl)cc32)CC1`, the Potency result is “inactive”.

`CC1=C(C(=O)O)N2C(=O)[C@@H](NC(=O)[C@H](N)c3ccccc3)[C@H]2SC1`: the Potency entry was “inactive”.

Regarding `COc1ccc(C(=O)c2ccccc2O)c(O)c1`, the Potency entry was “inactive”.

Regarding `COc1cc(N)c(Cl)cc1C(=O)NC1CCN(Cc2ccccc2)CC1`, the Potency entry is “inactive”.

As to `Cc1cc(CC(=O)O)c(C)n1-c1ccc(Cl)cc1`, the Potency result is “inactive”.

As for `O=C(NC1CCN(CCc2c[nH]c3ccccc23)CC1)c1ccccc1`, the Potency result was “inactive”.

As to `O=[N+]([O-])c1cccc(S(=O)(=O)NCCNS(=O)(=O)c2cccc([N+](=O)[O-])c2)c1`, the Potency entry was “inactive”.

In the case of `C[N+]1(C)CCC(=C(c2ccccc2)c2ccccc2)CC1`, the Potency result was “inactive”.

With `CCNC(=O)/C=C/c1cccc(Br)c1`, the Potency entry is “inactive”.

As to `Cn1c(=O)c2[nH]c(Br)nc2n(C)c1=O`, the Potency result was “inactive”.

Turning to `CO[C@]12C[C@@H](COC(=O)c3cncc(Br)c3)CN(C)[C@@H]1Cc1cn(C)c3cccc2c13`, the Potency entry is “inactive”.

For `Cc1ccc2c(Br)cc(Br)c(O)c2n1`, the Potency was 10 µM (active).

Turning to `Cc1cc2c(OCC(CNC(C)(C)C)OC(=O)c3ccccc3)cccc2[nH]1` (stereo unspecified), the Potency result was “inactive”.

As for `CN1CCC[C@@H]1CCO[C@](C)(c1ccccc1)c1ccc(Cl)cc1`, the Potency result was “inactive”.

The next experiment has as its system CP191. The experiment is described as above. To be noted: P. falciparum in erythrocytes, SYBR Green DNA, 72 h; series mostly up to 28.7 µM. In a few lines:
as §1
For `CCCN(CCc1cccs1)[C@H]1CCc2c(O)cccc2C1`, the Potency is 10 µM (active).

Consider `CC1=C(C(=O)O)N2C(=O)[C@@H](NC(=O)[C@H](N)c3ccccc3)[C@H]2SC1`, for which the Potency entry was “inactive”.

For `O=S(c1cc(Cl)cc(Cl)c1O)c1cc(Cl)cc(Cl)c1O`, the Potency was 17.8 µM (active).

Regarding `O=C(NC1CCN(CCc2c[nH]c3ccccc23)CC1)c1ccccc1`, the Potency is 8.91 µM (active).

For `CC[N+](C)(CC)CCOC(=O)C(O)(c1ccccc1)C1CCCCC1` (stereo unspecified), the Potency entry was “inactive”.

In the case of `Oc1c(Cl)cc(Cl)c(Cl)c1Cc1c(O)c(Cl)cc(Cl)c1Cl`, the Potency was 8.91 µM (active).

In the case of `Cn1c(=O)c2[nH]c(Br)nc2n(C)c1=O`, the Potency entry is “inactive”.

Turning to `CC(C)(C)NC[C@H](O)COc1nsnc1N1CCOCC1`, the Potency was 7.08 µM (active).

Regarding `OC(C#CCN1CCCC1)(c1ccccc1)c1ccccc1`, the Potency entry is “inactive”.

A further experiment relates to CP192. Described as above. To be noted: P. falciparum in erythrocytes, SYBR Green DNA, 72 h; series mostly up to 28.7 µM. The gist of the method: as §1
Take `CN1CCN(C2=Nc3ccccc3Sc3ccc(Cl)cc32)CC1`: the Potency result is “inactive”.

Consider `CC(C)(Cc1c[nH]c2ccccc12)NCC(O)COc1ccccc1C#N` (stereo unspecified), for which the Potency result was “inactive”.

As for `CC1=C(C(=O)O)N2C(=O)[C@@H](NC(=O)[C@H](N)c3ccccc3)[C@H]2SC1`, the Potency result was “inactive”.

On to `O=C(CN1CCN(Cc2ccc3c(c2)OCO3)CC1)N1c2ccccc2Sc2ccccc21`, for which the Potency result is “inactive”.

With `COc1ccc(C(=O)c2ccccc2O)c(O)c1`, the Potency result was “inactive”.

On to `COc1cc(N)c(Cl)cc1C(=O)NC1CCN(Cc2ccccc2)CC1`, for which the Potency result was “inactive”.

Turning to `Cc1cc(CC(=O)O)c(C)n1-c1ccc(Cl)cc1`, the Potency entry was “inactive”.

For `CN(C)CCOC(c1ccc(Cl)cc1)c1ccccn1` (stereo unspecified), the Potency result is “inactive”.

Regarding `O=C(NC1CCN(CCc2c[nH]c3ccccc23)CC1)c1ccccc1`, the Potency result was “inactive”.

Take `CC(C)(C)CC(C)(C)c1ccc(O)c(-n2nc3ccccc3n2)c1`: the Potency result was “inactive”.

As to `O=[N+]([O-])c1cccc(S(=O)(=O)NCCNS(=O)(=O)c2cccc([N+](=O)[O-])c2)c1`, the Potency entry was “inactive”.

In the case of `CC[N+](C)(CC)CCOC(=O)C(O)(c1ccccc1)C1CCCCC1` (stereo unspecified), the Potency entry is “inactive”.

In the case of `CCNC(=O)/C=C/c1cccc(Br)c1`, the Potency result was “inactive”.

Consider `CCCCCCCCCCCCOCCOCCOCCOCCOCCOCCOCCOCCOCCO`, for which the Potency entry is “inactive”.

In the case of `NC1CCN(c2nc3c(cc2F)c(=O)c(C(=O)O)cn3-c2ccc(F)cc2F)C1` (stereo unspecified), the Potency result was “inactive”.

`CN1CCN(c2c(F)cc3c(=O)c(C(=O)O)cn4c3c2SCC4)CC1`: the Potency entry was “inactive”.

Consider `Cn1c(=O)c2[nH]c(Br)nc2n(C)c1=O`, for which the Potency result is “inactive”.

As for `CO[C@]12C[C@@H](COC(=O)c3cncc(Br)c3)CN(C)[C@@H]1Cc1cn(C)c3cccc2c13`, the Potency result was “inactive”.

As to `CN(CCCN1c2ccccc2CCc2ccccc21)CC(=O)c1ccc(Cl)cc1`, the Potency result is “inactive”.

As for `Cc1cc2c(OCC(CNC(C)(C)C)OC(=O)c3ccccc3)cccc2[nH]1` (stereo unspecified), the Potency result was “inactive”.

For the molecule `Oc1ccc(Cl)cc1Cc1cc(Cl)ccc1O`, the Potency entry was “inactive”.

Turning to `CN1CCC[C@@H]1CCO[C@](C)(c1ccccc1)c1ccc(Cl)cc1`, the Potency entry is “inactive”.

Another experiment concerns CP194. Described as above. To be noted: P. falciparum in erythrocytes, SYBR Green DNA, 72 h; series mostly up to 28.7 µM. The gist of the method: as §1
For `CCCN(CCc1cccs1)[C@H]1CCc2c(O)cccc2C1`, the Potency is 13.5 µM (active).

For `CC1=C(C(=O)O)N2C(=O)[C@@H](NC(=O)[C@H](N)c3ccccc3)[C@H]2SC1`, the Potency entry is “inactive”.

As for `COc1ccc(C(=O)c2ccccc2O)c(O)c1`, the Potency entry was “inactive”.

Turning to `COc1cc(N)c(Cl)cc1C(=O)NC1CCN(Cc2ccccc2)CC1`, the Potency result was “inactive”.

With `Cc1cc(CC(=O)O)c(C)n1-c1ccc(Cl)cc1`, the Potency result is “inactive”.

As for `O=C(NC1CCN(CCc2c[nH]c3ccccc23)CC1)c1ccccc1`, the Potency result is “inactive”.

Regarding `CC(C)(C)CC(C)(C)c1ccc(O)c(-n2nc3ccccc3n2)c1`, the Potency result was “inactive”.

Turning to `O=[N+]([O-])c1cccc(S(=O)(=O)NCCNS(=O)(=O)c2cccc([N+](=O)[O-])c2)c1`, the Potency result was “inactive”.

For `C[N+]1(C)CCC(=C(c2ccccc2)c2ccccc2)CC1`, the Potency entry is “inactive”.

For the molecule `CC[N+](C)(CC)CCOC(=O)C(O)(c1ccccc1)C1CCCCC1` (stereo unspecified), the Potency entry is “inactive”.

Take `Oc1c(Cl)cc(Cl)c(Cl)c1Cc1c(O)c(Cl)cc(Cl)c1Cl`: the Potency is 10.7 µM (active).

As to `CCNC(=O)/C=C/c1cccc(Br)c1`, the Potency result was “inactive”.

On to `CCCCCCCCCCCCOCCOCCOCCOCCOCCOCCOCCOCCOCCO`, for which the Potency result is “inactive”.

For the molecule `CN1CCN(c2c(F)cc3c(=O)c(C(=O)O)cn4c3c2SCC4)CC1`, the Potency result is “inactive”.

As for `Cn1c(=O)c2[nH]c(Br)nc2n(C)c1=O`, the Potency result was “inactive”.

Take `CO[C@]12C[C@@H](COC(=O)c3cncc(Br)c3)CN(C)[C@@H]1Cc1cn(C)c3cccc2c13`: the Potency entry is “inactive”.

As to `Cc1ccc2c(Br)cc(Br)c(O)c2n1`, the Potency is 13.5 µM (active).

For the molecule `Cc1cc2c(OCC(CNC(C)(C)C)OC(=O)c3ccccc3)cccc2[nH]1` (stereo unspecified), the Potency entry was “inactive”.

In the case of `Oc1ccc(Cl)cc1Cc1cc(Cl)ccc1O`, the Potency entry was “inactive”.

(Values after PubChem BioAssay (NCATS).)
